Compounds with a hit are over-represented: about 5.7% of the library has one in this group of screens.
AHR act: activates the human aryl hydrocarbon receptor; P35869; AHR-responsive luciferase reporter cells, luminescence; activation, % at 5 µM; 320,000 tested, 2.5% active; AID 2796; in the data active = activation above about 47%
DAX1 inh-1: NR0B1 (DAX1) inhibition | HEK293 Gal4-DAX1 luciferase reporter, luminescence | inhibition, % at 6.75 µM | P51843 | 340,000 tested, 0.99% active;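 active = inhibition above the mean over all tested compounds plus 3 SD, cut at about 4.2% in these data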;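 also: inhibition shows as a rise in luminescence from relieved DAX1 repression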
Target sequence (P51843 207-470 limits assumed): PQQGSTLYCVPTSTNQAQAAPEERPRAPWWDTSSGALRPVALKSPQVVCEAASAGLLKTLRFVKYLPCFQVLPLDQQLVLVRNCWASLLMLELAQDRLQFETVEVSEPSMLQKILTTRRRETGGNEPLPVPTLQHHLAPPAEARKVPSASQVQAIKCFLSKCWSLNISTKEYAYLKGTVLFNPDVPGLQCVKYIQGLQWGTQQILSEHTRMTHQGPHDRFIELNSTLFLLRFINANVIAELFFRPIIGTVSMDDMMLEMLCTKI
ssDAF12 agonist: activators of S. stercoralis DAF-12 nuclear receptor. HEK293 ssDAF-12/GRIP1 lit1-tk-luc reporter, luminescence; % of 3 µM dafachronic acid response. activation, % at 6.8 µM. 370,000 tested, 1% active. AID 652126;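 active = activation above the mean over all tested compounds plus 3 SD, cut at about 0.9% in these data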
hcDAF12 agonist: activates DAF-12 receptor from parasite H. contortus; activation, % at 6.8 µM; HEK293 hcDAF-12 lit1-tk-luc reporter, luminescence; 0% DMSO, 100% Δ7-dafachronic acid; 370,000 tested, 1.4% active;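 active = activation above the mean of all tested compounds plus 3 SD, cut at about 5.5% in these data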
hgDAF12 agonist: hgDAF-12 agonism, primary luciferase screen | HEK293 GAL4-hgDAF12 UAS-luciferase reporter, agonist luminescence; normalized to butyrate control | 370,000 tested, 1.8% active | activation, % at 6.8 µM | AID 687014;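 active = activation above a cutoff set at the mean of all screened compounds plus 3 SD, cut at about 10% in these data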
DAX1 inh-2: DAX1 (NR0B1) inhibition, primary screen | HEK293T StAR-luciferase reporter, SF-1/DAX-1 repression relief | inhibition, % at 6.8 µM | 370,000 tested, 1.1% active | AID 652010;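 active = inhibition above the mean over all tested compounds plus 3 SD, cut at about 3.6% in these data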;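 also: higher inhibition means more luminescence from relief of DAX-1 repression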
hgDAF12 ag: hgDAF-12 agonism, confirmation assay | 3,300 tested, 80% active | activation, % at 6.8 µM | AID 743050 | HEK293 GAL4-hgDAF12 luciferase reporter, agonist mode; percent of butyrate response | shares compounds with hgDAF12 agonist;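 active = mean activation over triplicate wells above the hit cutoff derived from the earlier primary screen, cut at about 11% in these data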
LXR ag 2: LXR-beta agonism as DAF-12 counter-screen | 3,300 tested, under 10 active | shares compounds with hgDAF12 agonist | HEK293 Gal4-LXR luciferase reporter, 24 h | AID 743051 | activation, % at 6.8 µM;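 active = mean activation of the triplicate above a set limit carried over from the primary screen, none filed active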
Of the large screens only hits and unclear results are named; the others gave an inactive call (follow-up assays come after a bar, where shown).

O/N=C/c1ccc(OCc2ccccc2)c(Br)c1	hgDAF12 agonist 16 | hgDAF12 ag 22 | LXR ag 2 inactive
Cc1nc(NC(=O)c2ccccc2)sc1C	ssDAF12 agonist 1.0, hgDAF12 agonist 14 | hgDAF12 ag 16 | LXR ag 2 inactive
Nc1ccccc1NC(=O)c1ccccc1	DAX1 inh-1 7.4, hgDAF12 agonist 27, DAX1 inh-2 4.3 | hgDAF12 ag 51 | LXR ag 2 inactive
C/C(CCc1ccccc1)=N\NC(=O)c1ccccc1	hgDAF12 agonist 14 | hgDAF12 ag inactive | LXR ag 2 inactive
Cc1ccc(C(=O)N/N=C2\CCc3ccccc32)c(C)c1	hgDAF12 agonist 15.2 | hgDAF12 ag 13.6 | LXR ag 2 inactive
O=C(O)c1cc(N/N=C/C=C/c2ccccc2[N+](=O)[O-])ccc1Cl	hgDAF12 agonist 13 | hgDAF12 ag inactive | LXR ag 2 inactive
COc1ccc(NC(=O)c2cc3ccccc3o/c2=N\NS(=O)(=O)c2ccc(C)cc2)cc1	hcDAF12 agonist 6.0, hgDAF12 agonist 14 | hgDAF12 ag 13 | LXR ag 2 inactive
COc1c(Cl)cccc1-c1cn2ccc(C)cc2n1	ssDAF12 agonist 1.3, hcDAF12 agonist 6.4, hgDAF12 agonist 14 | hgDAF12 ag 15 | LXR ag 2 inactive
CNc1cncc(-c2ccc(CN(C)C)cc2)n1	hgDAF12 agonist 16, DAX1 inh-2 4.0 (no result: AHR act, DAX1 inh-1) | hgDAF12 ag inactive | LXR ag 2 inactive
c1ccc2c(c1)oc1c(NCc3ccc4c(c3)OCO4)ncnc12	none (no result: ssDAF12 agonist, hcDAF12 agonist, hgDAF12 agonist, DAX1 inh-2)
COc1ccc(S(=O)(=O)NC(=O)C2(C)CCN2C(=O)CCc2ccc(Cl)cc2Cl)cc1 (stereo not given)	none (no result: AHR act, DAX1 inh-1)
O=[N+]([O-])c1cccc(-c2ccc(C(=S)N3CCOCC3)o2)c1	hgDAF12 agonist 18 | hgDAF12 ag 16 | LXR ag 2 inactive
COc1cccc(OCCCCSc2ncccn2)c1	none
CCN(CC)c1nc(C(N)=O)cc(-c2ccccc2)n1	none
COc1ccc(N2CCN(C3CCCN(C(=O)c4cccc(C)n4)C3)CC2)cc1 (stereo not given)	none
Nc1cc2nc[nH]c2cc1N	hcDAF12 agonist 6.1, hgDAF12 agonist 15 (no result: AHR act) | hgDAF12 ag inactive | LXR ag 2 inactive
O=C(Nc1nc2cc3c(cc2s1)OCO3)c1ccco1	hgDAF12 agonist 19.0 (no result: AHR act) | hgDAF12 ag inactive | LXR ag 2 inactive
COc1ccc2cc(-c3ccccc3)c(=O)oc2c1	hgDAF12 agonist 14 | hgDAF12 ag 16 | LXR ag 2 inactive
O=C(NCC1CCN(C(=O)C(=O)c2cccs2)CC1)c1cccnc1	none (no result: AHR act, DAX1 inh-1)
C/C(=N\NC(=O)c1ccco1)c1ccc(NC(=O)c2ccccc2)cc1	hgDAF12 agonist 14 | hgDAF12 ag inactive | LXR ag 2 inactive
O=C(Cn1cnc2ccccc2c1=O)Nc1ccc2c(c1)OCCO2	hgDAF12 agonist 17.0 | hgDAF12 ag 13.9 | LXR ag 2 inactive
COc1ccccc1CNC(=O)C[C@H]1CC[C@@H]2[C@H](COC[C@H](O)CN2Cc2ccc3c(c2)OCO3)O1	none (no result: AHR act, DAX1 inh-1)
Cc1ccc(-c2cc(C(=O)N3CCCCCC3)no2)cc1	ssDAF12 agonist 1.3, hgDAF12 agonist 14.3 | hgDAF12 ag 20.7 | LXR ag 2 inactive
O=C(/C=C/c1cn(CC(O)CN2CCCCC2)c2ccccc12)c1ccccc1 (stereo not given)	none (no result: AHR act)
Cc1ccc(NC(=O)c2ccc3c(c2)[nH]c(=O)n3C(C)C)cc1	none
COc1cccc(COc2ccc3c(C)cc(=O)oc3c2)c1	hgDAF12 agonist 16 | hgDAF12 ag 14 | LXR ag 2 inactive
COc1ccc(Cn2cc(CN3[C@H](C)COc4cc(Br)ccc4S3(=O)=O)nn2)cc1	none (no result: AHR act, DAX1 inh-1)
C/C(=N/NC(=O)c1ccoc1C)c1ccc(N2CCOCC2)cc1	hgDAF12 agonist 19, DAX1 inh-2 3.7 | hgDAF12 ag inactive | LXR ag 2 inactive
Nc1nnc(CC(=O)N/N=C/c2ccc(-c3cccc(C(=O)O)c3)o2)s1	hgDAF12 agonist 14 | hgDAF12 ag inactive | LXR ag 2 inactive
COc1ccc(/C=C/c2nc3ccccc3n2C)cc1	none
CC(C)Oc1cccc(-c2csc(N3CCC(C(N)=O)CC3)n2)c1	hgDAF12 agonist 15 (no result: AHR act, DAX1 inh-1, DAX1 inh-2) | hgDAF12 ag inactive | LXR ag 2 inactive
CCC(=O)c1ccc(OCc2ccccc2)c(OC)c1	DAX1 inh-1 4.7, hgDAF12 agonist 14.4 | hgDAF12 ag inactive | LXR ag 2 inactive
O=C(c1cc(-c2ccc(O)cc2)on1)N1CCCC1	hgDAF12 agonist 14.9 | hgDAF12 ag 13.3 | LXR ag 2 inactive
c1cnc2ccc(-c3ccc4ncccc4c3)cc2c1	hgDAF12 agonist 14, DAX1 inh-2 3.8 | hgDAF12 ag 17 | LXR ag 2 inactive
Cc1ccc(NC(=O)c2cc(C)on2)cc1	hgDAF12 agonist 15 | hgDAF12 ag inactive | LXR ag 2 inactive
CC(=O)Oc1ccc(C(=O)[C@H]2[C@H]3C(=O)N(c4ccc(C)cc4)C(=O)[C@H]3[C@@H]3C=CC=NN32)cc1	hcDAF12 agonist 5.9, hgDAF12 agonist 16.3 | hgDAF12 ag inactive | LXR ag 2 inactive
Cc1ccc(NC(=O)c2ccccc2F)nc1	hgDAF12 agonist 14 | hgDAF12 ag 14 | LXR ag 2 inactive
CCN(CC)c1ccc(NC(=O)c2ccc(Br)o2)cc1	DAX1 inh-1 5.0, hgDAF12 agonist 16 | hgDAF12 ag 15 | LXR ag 2 inactive
COc1ccc(C(=O)OCC(=O)NCc2ccc3c(c2)OCO3)cc1S(=O)(=O)N1CCOCC1	none
N#Cc1ccccc1NC(=O)COC(=O)/C=C/c1ccc(S(=O)(=O)N2CCOCC2)cc1	none
O=C(O)c1ccc(COc2ccccc2/C=C2\NC(=O)N(Cc3ccc(F)cc3)C2=O)cc1	none
Cc1ccc(C(=O)Nc2ccc([N+](=O)[O-])cn2)o1	hgDAF12 agonist 14 | hgDAF12 ag inactive | LXR ag 2 inactive
COc1ccc2c(c1)c(/C=N/Nc1ccc(C(=O)O)cc1)c(C)n2C	none
Clc1ccc(-c2nc3ccc(Br)cn3c2Cc2cccc(Cl)c2)cc1	none (no result: AHR act, DAX1 inh-1)
N#Cc1ccc(OCCCN2CCC(C(O)(c3ccccc3)c3ccccc3)CC2)cc1	none (no result: AHR act, DAX1 inh-1)
S=C(c1ccc(-c2cccc(Cl)c2)o1)N1CCCCC1	ssDAF12 agonist 1.1, hcDAF12 agonist 6.3, hgDAF12 agonist 27, DAX1 inh-2 4.2 | hgDAF12 ag 21 | LXR ag 2 inactive
COc1ccc2nc(N/C(N)=N/C(=S)Nc3c(C)cccc3C)nc(C)c2c1	none
Cc1ccc(NC(=O)Nc2cccc(F)c2)nc1	DAX1 inh-1 4.8, hgDAF12 agonist 13 (no result: AHR act) | hgDAF12 ag 14 | LXR ag 2 inactive
CCNC(=S)NNC(=O)c1cc(-c2cccc(OC)c2)nc2ccccc12	none
c1ccc(COc2ccc(OCCCCN3CCCC3)cc2)cc1	hgDAF12 agonist 13.9 | hgDAF12 ag 14.5 | LXR ag 2 inactive
Cc1cc(C)c[n+](C2=C([O-])c3ccccc3C(=O)/C2=N\S(=O)(=O)c2cccs2)c1	none
c1ccc(CSc2ncn(-c3ccccc3)n2)cc1	DAX1 inh-1 5.0, hgDAF12 agonist 14 | hgDAF12 ag 19 | LXR ag 2 inactive

Bioassay records from PubChem BioAssay.
